Assay outcomes from PubChem.
aSyn UTR act: Activators via SNCA 5'UTR binding, MLPCN | alpha-synuclein 5'UTR reporter, activators screen | activity score, % (tested at 7.5 µM), hits read low | hit rate 7.1% among 300,000 | AID 1814; in the data active = activity score below about -60%
An asterisk follows results filed as active. Not all results are given here.

SMILES	aSyn UTR act
O=C(O)COn1c(-c2ccc(Cl)cc2)nc2ccc(Cl)cc21	-123*
Cc1nc2cc(NC(=O)NCCC3=CCCCC3)ccc2o1	-151*
O=C(Nc1cccc(Cl)c1)OCCOc1ccccc1	-140*
O=C(Oc1ccc(-c2cnc3ccccc3n2)cc1)c1cc([N+](=O)[O-])ccc1Cl	-176*
COc1ccc(N=CC2=C(O)c3ccccc3C2=O)cc1	-80*
Cc1ccc(O)c(NC(=O)c2cc(-c3ccc(F)cc3)on2)c1	-147*
CCC(=O)Nc1ccc2nc(C3CC3)n(Cc3ccc(C(C)(C)C)cc3)c(=O)c2c1	-150*
Cc1nc(NC(=O)c2cccc(-c3cc4ccccc4oc3=O)c2)ccc1Br	-81*
Cc1ccc(-c2cc3ccccc3nc2N)cc1	-93*
Cc1ccc(NC(=O)c2c(C)nc3ccccn23)cc1C	-152*
COc1cc(C(=O)N/N=C(\C)c2ccccn2)cc(OC)c1OC	109
O=C(Nc1ccc(N2CCCC2)c(Cl)c1)c1ccco1	-113*
O=C(N/N=C/c1cccnc1)c1ccc(NC(=O)C(c2ccccc2)c2ccccc2)cc1	111
CC(C)(C)c1ccc(-c2nnc(NC(=O)c3ccccc3)s2)cc1	-163*
C/C(=N/Nc1ccccc1C(=O)O)c1cccs1	-89*
Cc1ccc(NC(=O)c2nnn(-c3ccc4c(c3)OCCO4)c2N)cc1	-149*
O=C(COc1ccccc1)Nc1cccc(-c2nc3ccccc3[nH]2)c1	-63*
Cc1nn(-c2ccccc2)c(Cl)c1/C=C/C(=O)c1ccccc1	-107*
c1ccc(Sc2ncnc3c2oc2ccccc23)cc1	-180*
CCOC(=O)c1ccc(NC(=O)c2ccccc2)cc1	-252*
CCN1C(=S)SC(=O)C1=C1C=C(C)N(CCO)C(C)=C1	-165*
Cc1ccc(/C(N)=N/OC(=O)c2cccc(F)c2)cc1	-262*
C#Cc1cccc(NC(=O)CSc2nnc(-c3ccc(C(F)(F)F)cn3)o2)c1	-124*
Cc1cc(C(=O)Nc2cnc3ccccc3c2)ccc1[N+](=O)[O-]	-132*
Cc1occc1C(=O)OCC(=O)Nc1ccc(F)cc1	-62*
SMILES	aSyn UTR act
Oc1oc(-c2ccccc2)nc1C=NCc1ccccc1	-133*
CCN(Cc1ccccc1)c1ccc(/C=N/N=C(N)N)cc1	94
C/C(=N\Nc1cc(C)nc(-c2ccccc2O)n1)c1ccccc1	-65*
CC(=O)c1ccc2c(c1)Cc1cc(C(C)=O)ccc1-2	-125*
COc1ccccc1OCCCOc1ccc([N+](=O)[O-])cc1Cl	-119*
Cc1ccc(-c2nc3ccccc3c(=O)o2)cc1	-84*
NC(=O)c1c(NC(=O)c2ccccc2F)sc2c1CCCC2	-170*
CCC1=C/C(=C/N(C)c2ccccc2)C(=O)S1	-62*
CC(=O)Nc1ccc(SCc2ncc(-c3ccccc3)o2)cc1	-130*
CC(=O)N1CCc2cc(S(=O)(=O)NCCC(=O)Nc3ccc4c(c3)OCCO4)ccc21	-176*
CC(C)c1ccc(NC(=O)c2ccc(NS(C)(=O)=O)cc2)cc1	-76*
CC1=CC(=C2N=C(c3ccccc3)OC2=O)C=C(C)O1	-146*
Cn1nc(C(=O)NC2CCCCC2)c2c1-c1ccccc1SC2	-98*
COc1ccc(C(=O)/C=C2\NCCc3cc(OC)c(OC)cc32)cc1OC	64
CC1CCN(C(=O)Nc2ccc3nsnc3c2)CC1	-126*
OC(c1cc(-c2ccc(Cl)cc2)nc2ccccc12)C1CCCCN1 (stereo unspecified)	96
Cc1ccc(NC(=O)c2ccc3nc(N4CCOCC4)sc3c2)c(Cl)c1	-68*
Clc1ccc(-c2cnc(Oc3ccccc3)nc2)cc1	-216*
Cc1ccc(C)c(NC(=O)c2cc3ccccn3n2)c1	-196*
Cc1cccc(NC(=S)NC(=O)c2ccco2)c1C	-94*
Cc1cc(N/C=C/C(=O)c2ccc(Br)cc2)no1	-198*
COc1ccc(Cl)cc1NC(=O)C1Cc2ccccc2CN1S(C)(=O)=O (stereo unspecified)	54
CC(C)COc1ccc(C(=O)Nc2ncn[nH]2)cc1	-66*
CCc1c(C)nc(Nc2nc(C)c3cc(OC)ccc3n2)[nH]c1=O	-102*
Cc1ccc2[nH]c(=O)c(-c3nc4cc(C)ccn4c3NCc3ccco3)cc2c1	-78*
SMILES	aSyn UTR act
Cc1nnc(SCC(=O)c2cc(C)n(-c3ccc4c(c3)OCO4)c2C)s1	-151*
CCOC(=O)C1(Cc2cccc(OC)c2)CCCN(C(=O)c2cc(C)on2)C1 (stereo unspecified)	-110*
CCOC(=O)c1c(NC(=O)/C=C/c2ccc(C)o2)sc(C)c1C	-108*
O=C(/C=C/c1ccco1)NCCc1ccccc1	-126*
Cc1ccc(SCc2cn3cc(Cl)ccc3n2)cc1	-136*
CCOC(=O)c1sc(NC(=O)c2ccc(OC)cc2)nc1C	-109*
CC(=O)c1cccc(NC(=O)c2cc(C(C)C)on2)c1	-101*
O=C(COC(=O)CNC(=O)c1cccs1)Nc1ccccc1C(F)(F)F	-95*
OC1(C(F)(F)F)CC(O)(C(F)(F)F)n2nc(-c3ccccc3)cc2N1 (stereo unspecified)	-126*
CCOC(=O)c1cc(C(=O)Nc2ccccc2F)nn1C	-159*
O=C(COc1ccc2ccc(=O)oc2c1)Nc1nccs1	-85*
COc1cc(Br)cc(/C=N/NC(=O)Cc2ccc(C(F)(F)F)cc2[N+](=O)[O-])c1O	68
COc1cccc(/C=N/NC(=O)c2cc3c(OC)cccc3[nH]2)c1O	86
CCCc1ccc2oc(C(=O)N3CCC[C@H]3CO)c(C)c2c1	-200*
CCOC(=O)Cc1csc(NC(=O)/C=C/c2ccc(Cl)cc2)n1	-64*
Cc1ccc(C(=O)NCC(=O)N2CCCC(C(F)(F)F)C2)s1 (stereo unspecified)	-62*
COc1cccc2c1OC1(C)CC2NC(=O)N1c1cccc(C(=O)Nc2ccc3c(c2)OCCO3)c1 (stereo unspecified)	-67*
COc1ccc(C(=O)Nc2nc3ccccc3s2)cc1	67
Cc1cc(NC(=O)CSc2nc(-c3ccco3)cc(C(F)(F)F)n2)no1	69
CC(=O)Oc1ccccc1-c1nc(C)nc(N(C)C(C)=O)n1	-70*
Cc1csc(NC(=O)CSc2nnnn2C)n1	-68*
CN(c1ccc(C(=O)Nc2ccc3c(c2)OCCO3)cc1)S(C)(=O)=O	-149*
COC(=O)Nc1ccc(S(=O)(=O)N2CCCc3ccccc32)cc1	84
CN(C)c1ccc(C2C3CCCc4ccccc4C3=NN2C)cc1 (stereo unspecified)	-134*
CCCCCc1ccc(-c2ccc(OC)cc2)nc1	-123*
SMILES	aSyn UTR act
CC(C)(C)c1ccc(-c2noc(CCC(=O)Nc3cccnc3)n2)cc1	77
Cc1ccc(-c2cc(-c3ccccc3O)nc(N/N=C/c3cccnc3)n2)cc1	-100*
COc1cc(/C=N/NC(=Nc2ccc(C)cc2)c2nc3ccccc3s2)ccc1O	-148*
COc1ccc(CN(C(=O)c2cc3ccccc3oc2=O)C2CCS(=O)(=O)C2)cc1OC (stereo unspecified)	-115*
Cc1ccccc1NC(=O)Nc1ccc(C(F)(F)F)cc1	-100*
COc1ccc(-c2nnc(SCC(=O)N3CCCC3)o2)cc1	-107*
C/C(N)=C(/C#N)C(=O)CSc1ccccc1F	-115*
